Legend:
Experiment in all cases: DAPPL (digital affinity profiling via proximity ligation, sequencing); 10 mM Tris-HCl pH 7.5, 50 mM NaCl, 1 mM DTT, 4% glycerol, room temperature, 30 min; GST-TFs on glutathione beads, 16-mer random dsDNA library, 0.1% formaldehyde crosslink after washing; high values mean tight binding
FLI1 = target: T1, FLI1 (Homo sapiens, UniProt Q01543 1-452); conditions: protein: recombinant; tags: N-terminal GST; dsDNA, one strand shown
T1 sequence: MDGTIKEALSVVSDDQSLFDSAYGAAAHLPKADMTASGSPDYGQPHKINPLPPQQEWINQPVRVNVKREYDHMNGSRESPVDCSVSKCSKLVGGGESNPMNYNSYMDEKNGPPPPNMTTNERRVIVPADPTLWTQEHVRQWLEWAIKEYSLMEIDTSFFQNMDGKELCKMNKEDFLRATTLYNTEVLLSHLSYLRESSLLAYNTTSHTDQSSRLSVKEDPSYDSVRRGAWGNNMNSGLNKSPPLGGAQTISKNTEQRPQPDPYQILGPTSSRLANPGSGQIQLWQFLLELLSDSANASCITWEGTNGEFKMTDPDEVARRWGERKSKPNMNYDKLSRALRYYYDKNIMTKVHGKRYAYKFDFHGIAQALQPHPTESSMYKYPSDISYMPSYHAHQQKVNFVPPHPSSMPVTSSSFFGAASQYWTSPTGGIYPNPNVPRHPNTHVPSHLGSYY
Method in brief: (§1)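 In yeast, human transcription factors were expressed with a GST fusion, then pulled down on glutathione beads and given DNA barcodes. Pooled with a tag-only sample, they were exposed to 200 nmole of a 16-mer random double-stranded DNA library (Tris/NaCl/DTT/glycerol buffer, room temperature, 30 min), washed, crosslinked with 0.1% formaldehyde, proximity-ligated using BsaI/T4 ligase for 1 h at 37 °C, PCR-amplified and read on an Illumina NextSeq500. Each hexamer's frequency of reads for a factor, divided by the matching frequency for the tag-only sample, gives the binding signal.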

ELK1 = target: T2, ELK1 (Homo sapiens, UniProt P19419 1-428); conditions: protein: recombinant; tags: N-terminal GST; dsDNA, one strand shown
T2 sequence: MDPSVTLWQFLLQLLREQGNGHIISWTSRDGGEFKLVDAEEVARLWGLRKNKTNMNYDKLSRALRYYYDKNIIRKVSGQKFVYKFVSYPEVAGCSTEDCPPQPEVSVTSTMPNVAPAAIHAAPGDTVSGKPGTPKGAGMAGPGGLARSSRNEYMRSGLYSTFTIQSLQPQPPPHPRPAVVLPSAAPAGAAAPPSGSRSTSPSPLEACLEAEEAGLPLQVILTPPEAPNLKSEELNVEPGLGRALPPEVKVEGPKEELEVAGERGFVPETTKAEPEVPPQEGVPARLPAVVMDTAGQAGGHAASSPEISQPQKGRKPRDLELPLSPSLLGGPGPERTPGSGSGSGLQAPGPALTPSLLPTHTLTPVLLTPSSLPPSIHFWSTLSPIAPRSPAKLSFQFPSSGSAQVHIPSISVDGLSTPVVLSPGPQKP
Method in brief: as §1

GABPA = target: T3, GABPA (Homo sapiens, UniProt Q06546 1-454); conditions: protein: recombinant; tags: N-terminal GST; dsDNA, one strand shown
T3 sequence: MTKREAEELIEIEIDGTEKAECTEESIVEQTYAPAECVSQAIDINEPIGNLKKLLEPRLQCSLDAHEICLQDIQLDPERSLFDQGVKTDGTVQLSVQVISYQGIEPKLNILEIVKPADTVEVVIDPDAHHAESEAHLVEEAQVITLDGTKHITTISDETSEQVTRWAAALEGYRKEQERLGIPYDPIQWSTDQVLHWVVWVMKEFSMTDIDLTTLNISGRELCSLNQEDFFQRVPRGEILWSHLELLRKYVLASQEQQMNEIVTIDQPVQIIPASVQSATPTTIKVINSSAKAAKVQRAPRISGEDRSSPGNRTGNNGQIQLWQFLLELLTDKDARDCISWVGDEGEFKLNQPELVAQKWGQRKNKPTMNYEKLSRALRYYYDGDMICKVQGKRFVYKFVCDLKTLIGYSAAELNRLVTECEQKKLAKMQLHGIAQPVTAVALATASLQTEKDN
Method in brief: as §1

ERG = target: T4, ERG (Homo sapiens, UniProt P11308 1-479); conditions: protein: recombinant; tags: N-terminal GST; dsDNA, one strand shown
T4 sequence: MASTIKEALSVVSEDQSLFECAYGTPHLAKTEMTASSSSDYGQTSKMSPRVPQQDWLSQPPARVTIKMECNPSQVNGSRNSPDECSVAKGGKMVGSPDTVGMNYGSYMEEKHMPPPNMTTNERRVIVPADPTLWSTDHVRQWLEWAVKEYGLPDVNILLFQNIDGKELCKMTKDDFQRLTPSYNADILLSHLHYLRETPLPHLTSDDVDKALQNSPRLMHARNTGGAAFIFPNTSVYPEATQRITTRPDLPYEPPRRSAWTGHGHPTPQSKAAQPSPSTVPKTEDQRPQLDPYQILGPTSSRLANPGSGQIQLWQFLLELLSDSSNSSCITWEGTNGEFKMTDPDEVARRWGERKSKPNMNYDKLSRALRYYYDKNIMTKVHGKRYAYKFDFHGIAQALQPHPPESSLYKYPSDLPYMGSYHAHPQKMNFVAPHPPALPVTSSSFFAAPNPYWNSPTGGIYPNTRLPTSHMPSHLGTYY
Method in brief: as §1

ELF1 = ELF1 (Homo sapiens, UniProt P32519 1-619); conditions: protein: recombinant; tags: N-terminal GST; dsDNA, one strand shown
Method in brief: as §1

EHF = target: T5, EHF (Homo sapiens, UniProt Q9NZC4 1-300); conditions: protein: recombinant; tags: N-terminal GST; dsDNA, one strand shown
T5 sequence: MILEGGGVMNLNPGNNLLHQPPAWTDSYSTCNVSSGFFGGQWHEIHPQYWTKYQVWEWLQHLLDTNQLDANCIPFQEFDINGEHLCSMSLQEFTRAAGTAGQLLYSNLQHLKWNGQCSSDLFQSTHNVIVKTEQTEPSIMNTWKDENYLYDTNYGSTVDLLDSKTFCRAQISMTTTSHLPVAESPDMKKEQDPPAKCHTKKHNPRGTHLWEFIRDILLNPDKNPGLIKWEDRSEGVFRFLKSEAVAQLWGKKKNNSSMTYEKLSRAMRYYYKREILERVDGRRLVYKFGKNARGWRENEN
Method in brief: as §1

SPI1 = SPI1 (Homo sapiens, UniProt P17947 1-270); conditions: protein: recombinant; tags: N-terminal GST; dsDNA, one strand shown
Method in brief: as §1

SPIB = SPIB (Homo sapiens, UniProt Q01892 1-262); conditions: protein: recombinant; tags: N-terminal GST; dsDNA, one strand shown
Method in brief: as §1

ELK3 = target: T6, ELK3 (Homo sapiens, UniProt P41970 1-407); conditions: protein: recombinant; tags: N-terminal GST; dsDNA, one strand shown
T6 sequence: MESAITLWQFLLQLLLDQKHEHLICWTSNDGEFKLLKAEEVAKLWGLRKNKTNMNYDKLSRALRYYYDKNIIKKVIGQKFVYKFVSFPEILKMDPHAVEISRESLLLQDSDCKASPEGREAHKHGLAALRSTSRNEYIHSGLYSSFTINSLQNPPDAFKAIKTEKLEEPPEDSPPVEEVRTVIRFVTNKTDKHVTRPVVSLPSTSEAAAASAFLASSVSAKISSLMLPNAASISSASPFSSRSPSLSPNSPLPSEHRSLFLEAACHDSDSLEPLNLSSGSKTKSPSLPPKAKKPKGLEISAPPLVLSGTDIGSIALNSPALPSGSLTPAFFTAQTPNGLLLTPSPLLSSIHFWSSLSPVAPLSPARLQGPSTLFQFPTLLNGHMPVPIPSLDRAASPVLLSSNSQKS
Method in brief: as §1

FEV = target: T7, FEV (Homo sapiens, UniProt Q99581 1-238); conditions: protein: recombinant; tags: N-terminal GST; dsDNA, one strand shown
T7 sequence: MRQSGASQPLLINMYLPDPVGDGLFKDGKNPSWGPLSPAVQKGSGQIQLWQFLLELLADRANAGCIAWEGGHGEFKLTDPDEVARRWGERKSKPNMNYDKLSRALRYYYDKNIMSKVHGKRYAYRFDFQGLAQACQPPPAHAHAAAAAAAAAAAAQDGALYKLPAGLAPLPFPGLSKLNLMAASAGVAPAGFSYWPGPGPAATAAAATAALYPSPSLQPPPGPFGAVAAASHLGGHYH
Method in brief: as §1

ETV5 = ETV5 (Homo sapiens, UniProt P41161 1-510); conditions: protein: recombinant; tags: N-terminal GST; dsDNA, one strand shown
Method in brief: as §1

HSF1 = HSF1 (Homo sapiens, UniProt Q00613 1-529); conditions: protein: recombinant; tags: N-terminal GST; chain copies: 3; dsDNA, one strand shown
Method in brief: as §1

ELF4 = ELF4 (Homo sapiens, UniProt Q99607 1-663); conditions: protein: recombinant; tags: N-terminal GST; dsDNA, one strand shown
Method in brief: as §1

ELK4 = target: T8, ELK4 (Homo sapiens, UniProt P28324-2 1-405); conditions: protein: recombinant; tags: N-terminal GST; dsDNA, one strand shown
T8 sequence: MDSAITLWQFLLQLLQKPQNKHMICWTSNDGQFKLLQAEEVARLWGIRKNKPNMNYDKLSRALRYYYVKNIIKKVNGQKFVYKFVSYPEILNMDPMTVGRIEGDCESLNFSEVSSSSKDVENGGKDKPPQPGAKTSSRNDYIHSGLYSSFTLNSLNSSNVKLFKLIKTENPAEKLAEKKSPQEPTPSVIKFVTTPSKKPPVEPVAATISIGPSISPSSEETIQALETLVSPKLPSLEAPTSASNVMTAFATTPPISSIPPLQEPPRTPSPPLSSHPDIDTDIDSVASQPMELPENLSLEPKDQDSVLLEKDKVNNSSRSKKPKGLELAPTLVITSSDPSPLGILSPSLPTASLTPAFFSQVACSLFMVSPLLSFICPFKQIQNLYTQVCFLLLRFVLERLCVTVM
Method in brief: as §1

ETV2 = target: T9, ETV2 (Homo sapiens, UniProt O00321 1-342); conditions: protein: recombinant; tags: N-terminal GST; dsDNA, one strand shown
T9 sequence: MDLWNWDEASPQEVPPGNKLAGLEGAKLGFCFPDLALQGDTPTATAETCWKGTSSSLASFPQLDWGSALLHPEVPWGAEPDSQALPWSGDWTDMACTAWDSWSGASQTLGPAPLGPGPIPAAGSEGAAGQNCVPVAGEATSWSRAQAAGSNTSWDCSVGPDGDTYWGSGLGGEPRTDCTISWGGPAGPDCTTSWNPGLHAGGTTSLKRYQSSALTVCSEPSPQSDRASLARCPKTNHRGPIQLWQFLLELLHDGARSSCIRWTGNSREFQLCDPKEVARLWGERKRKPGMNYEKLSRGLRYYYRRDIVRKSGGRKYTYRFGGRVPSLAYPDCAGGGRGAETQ
Method in brief: as §1

ELF3 = target: T10, ELF3 (Homo sapiens, UniProt P78545 1-371); conditions: protein: recombinant; tags: N-terminal GST; dsDNA, one strand shown
T10 sequence: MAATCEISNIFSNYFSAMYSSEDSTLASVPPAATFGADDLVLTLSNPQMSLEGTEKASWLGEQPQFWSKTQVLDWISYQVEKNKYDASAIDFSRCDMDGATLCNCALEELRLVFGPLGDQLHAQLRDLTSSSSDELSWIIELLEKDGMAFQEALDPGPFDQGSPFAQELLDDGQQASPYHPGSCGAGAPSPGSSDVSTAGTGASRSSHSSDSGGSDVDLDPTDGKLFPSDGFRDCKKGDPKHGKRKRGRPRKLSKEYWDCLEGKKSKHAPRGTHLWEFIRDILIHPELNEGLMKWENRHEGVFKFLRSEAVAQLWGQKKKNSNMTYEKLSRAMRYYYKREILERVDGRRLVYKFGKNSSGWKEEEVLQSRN
Method in brief: as §1

ETV1 = ETV1 (Homo sapiens, UniProt P50549 1-477); conditions: protein: recombinant; tags: N-terminal GST; dsDNA, one strand shown
Method in brief: as §1

HSF1, sequence (Q00613 whole entry): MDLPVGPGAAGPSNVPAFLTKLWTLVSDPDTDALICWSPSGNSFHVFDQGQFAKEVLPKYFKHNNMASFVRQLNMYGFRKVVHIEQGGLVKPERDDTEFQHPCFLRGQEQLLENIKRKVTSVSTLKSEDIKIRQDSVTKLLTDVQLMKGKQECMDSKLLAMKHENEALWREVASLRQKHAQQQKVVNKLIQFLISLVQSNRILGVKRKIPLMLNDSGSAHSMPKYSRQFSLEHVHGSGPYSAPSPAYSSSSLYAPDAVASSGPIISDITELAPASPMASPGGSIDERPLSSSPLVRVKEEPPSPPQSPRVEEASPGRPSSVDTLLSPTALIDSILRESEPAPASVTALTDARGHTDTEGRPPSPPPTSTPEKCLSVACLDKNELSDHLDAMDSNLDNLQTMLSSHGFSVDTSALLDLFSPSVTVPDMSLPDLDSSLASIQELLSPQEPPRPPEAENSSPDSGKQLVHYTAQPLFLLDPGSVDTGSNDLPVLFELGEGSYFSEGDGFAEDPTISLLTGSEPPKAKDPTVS
ELF1, sequence (P32519 whole entry): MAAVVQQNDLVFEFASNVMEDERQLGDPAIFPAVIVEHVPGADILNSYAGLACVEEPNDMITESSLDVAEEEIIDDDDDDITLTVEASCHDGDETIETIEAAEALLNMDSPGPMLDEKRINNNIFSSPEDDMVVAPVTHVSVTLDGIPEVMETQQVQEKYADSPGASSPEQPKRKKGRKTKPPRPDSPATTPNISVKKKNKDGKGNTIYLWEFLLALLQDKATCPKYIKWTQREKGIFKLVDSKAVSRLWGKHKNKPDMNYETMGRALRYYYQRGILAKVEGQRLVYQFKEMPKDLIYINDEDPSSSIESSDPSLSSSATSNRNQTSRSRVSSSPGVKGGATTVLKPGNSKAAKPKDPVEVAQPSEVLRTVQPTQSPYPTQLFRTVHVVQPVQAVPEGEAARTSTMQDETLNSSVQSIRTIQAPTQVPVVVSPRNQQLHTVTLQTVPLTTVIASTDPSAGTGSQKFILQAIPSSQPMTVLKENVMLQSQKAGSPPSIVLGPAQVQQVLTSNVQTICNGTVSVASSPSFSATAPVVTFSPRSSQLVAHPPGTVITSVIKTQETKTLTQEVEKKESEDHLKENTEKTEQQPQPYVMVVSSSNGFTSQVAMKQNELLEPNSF
ETV5, sequence (P41161 whole entry): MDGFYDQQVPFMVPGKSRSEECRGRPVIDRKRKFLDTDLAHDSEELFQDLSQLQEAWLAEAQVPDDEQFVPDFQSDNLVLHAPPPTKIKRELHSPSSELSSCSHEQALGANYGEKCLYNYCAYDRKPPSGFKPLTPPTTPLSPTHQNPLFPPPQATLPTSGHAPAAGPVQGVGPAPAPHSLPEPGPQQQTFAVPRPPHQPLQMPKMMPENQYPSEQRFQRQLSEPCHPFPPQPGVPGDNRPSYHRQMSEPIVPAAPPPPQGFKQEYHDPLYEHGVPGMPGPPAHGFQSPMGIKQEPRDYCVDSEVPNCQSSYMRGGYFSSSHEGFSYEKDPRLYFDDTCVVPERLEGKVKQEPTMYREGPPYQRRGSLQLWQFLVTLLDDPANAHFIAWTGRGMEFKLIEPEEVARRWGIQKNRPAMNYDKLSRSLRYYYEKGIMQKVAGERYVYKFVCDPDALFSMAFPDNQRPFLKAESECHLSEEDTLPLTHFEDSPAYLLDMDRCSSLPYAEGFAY
SPIB, sequence (Q01892 whole entry): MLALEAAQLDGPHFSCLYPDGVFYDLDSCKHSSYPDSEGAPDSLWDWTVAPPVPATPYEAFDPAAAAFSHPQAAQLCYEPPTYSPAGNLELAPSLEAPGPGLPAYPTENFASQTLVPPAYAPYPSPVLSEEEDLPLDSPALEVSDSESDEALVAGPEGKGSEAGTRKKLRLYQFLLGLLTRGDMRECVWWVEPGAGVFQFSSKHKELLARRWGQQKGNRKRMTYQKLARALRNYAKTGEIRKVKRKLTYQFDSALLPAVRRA
ELF4, sequence (Q99607 whole entry): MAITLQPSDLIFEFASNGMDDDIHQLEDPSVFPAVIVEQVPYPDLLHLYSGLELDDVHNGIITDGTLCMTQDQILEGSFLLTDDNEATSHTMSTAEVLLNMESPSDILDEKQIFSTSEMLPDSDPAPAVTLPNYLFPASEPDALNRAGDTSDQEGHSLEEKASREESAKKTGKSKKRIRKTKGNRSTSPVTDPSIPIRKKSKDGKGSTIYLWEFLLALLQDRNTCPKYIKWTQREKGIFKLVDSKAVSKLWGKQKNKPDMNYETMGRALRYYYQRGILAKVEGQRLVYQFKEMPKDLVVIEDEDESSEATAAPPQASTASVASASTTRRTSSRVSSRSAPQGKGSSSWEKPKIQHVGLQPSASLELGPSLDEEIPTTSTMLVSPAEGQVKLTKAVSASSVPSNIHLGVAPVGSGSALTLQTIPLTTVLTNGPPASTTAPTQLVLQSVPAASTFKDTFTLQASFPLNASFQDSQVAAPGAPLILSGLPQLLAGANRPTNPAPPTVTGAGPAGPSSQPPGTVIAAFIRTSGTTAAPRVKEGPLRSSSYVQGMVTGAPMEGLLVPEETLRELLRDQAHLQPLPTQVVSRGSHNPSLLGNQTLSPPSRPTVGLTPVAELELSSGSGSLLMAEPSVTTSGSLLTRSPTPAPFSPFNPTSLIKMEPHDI
ETV1, sequence (P50549 whole entry): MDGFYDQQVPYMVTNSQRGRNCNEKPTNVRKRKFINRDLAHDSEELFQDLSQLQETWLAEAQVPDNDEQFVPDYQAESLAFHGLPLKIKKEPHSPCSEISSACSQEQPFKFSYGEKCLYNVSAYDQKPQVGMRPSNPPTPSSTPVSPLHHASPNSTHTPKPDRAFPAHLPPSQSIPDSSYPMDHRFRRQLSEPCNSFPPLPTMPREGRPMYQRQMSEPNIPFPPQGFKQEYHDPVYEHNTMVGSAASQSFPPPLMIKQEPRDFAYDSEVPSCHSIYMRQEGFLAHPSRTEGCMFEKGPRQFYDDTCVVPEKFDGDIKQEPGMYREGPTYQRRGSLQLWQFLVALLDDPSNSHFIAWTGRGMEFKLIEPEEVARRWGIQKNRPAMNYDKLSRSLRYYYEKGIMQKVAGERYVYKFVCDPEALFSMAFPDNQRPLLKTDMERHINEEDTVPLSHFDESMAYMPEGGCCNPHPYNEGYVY

With ACTGTT as the sequence, how does the binding signal (FLI1) read?
The binding signal was 1.15 fold enrichment (6-mer frequency, TF over GST control).

And the binding signal (ELK1)?
The binding signal was 1.03 fold enrichment (6-mer frequency, TF over GST control).

And the binding signal (GABPA)?
Its binding signal is 1.23 fold enrichment (6-mer frequency, TF over GST control).

And the binding signal (ERG)?
The binding signal was 1.16 fold enrichment (6-mer frequency, TF over GST control).

What about the binding signal (ELF1) of the same sequence?
The binding signal was 1.11 fold enrichment (6-mer frequency, TF over GST control).

And the binding signal (EHF)?
Its binding signal is 1.13 fold enrichment (6-mer frequency, TF over GST control).

What about the binding signal (SPI1) of the same sequence?
The binding signal was 1.16 fold enrichment (6-mer frequency, TF over GST control).

And the binding signal (SPIB)?
Its binding signal is 1.15 fold enrichment (6-mer frequency, TF over GST control).

And the binding signal (ELK3)?
The binding signal was 1.18 fold enrichment (6-mer frequency, TF over GST control).

And the binding signal (FEV)?
The binding signal was 1.1 fold enrichment (6-mer frequency, TF over GST control).

What about the binding signal (ETV5) of the same sequence?
The binding signal was 1.1 fold enrichment (6-mer frequency, TF over GST control).

What about the binding signal (HSF1) of the same sequence?
Its binding signal is 1.03 fold enrichment (6-mer frequency, TF over GST control).

What about the binding signal (ELF4) of the same sequence?
Its binding signal is 1.2 fold enrichment (6-mer frequency, TF over GST control).

What about the binding signal (ELK4) of the same sequence?
The binding signal was 1.09 fold enrichment (6-mer frequency, TF over GST control).

What about the binding signal (ETV2) of the same sequence?
Its binding signal is 1.23 fold enrichment (6-mer frequency, TF over GST control).

And the binding signal (ELF3)?
The binding signal was 1.03 fold enrichment (6-mer frequency, TF over GST control).

What about the binding signal (ETV1) of the same sequence?
The binding signal was 1.12 fold enrichment (6-mer frequency, TF over GST control).

Reference: article PMC7862700, “An all-to-all approach to the identification of sequence-specific readers for epigenetic DNA modifications on cytosine”
